About 6,100 (1.1%) of roughly 580,000 compounds were called active. Not shown: some 15% with an inconclusive outcome. The full list was thinned out, with actives kept by preference. Unmarked numbers belong to inactive results. Calls follow the shape of the dose curve; as a rule, active = well fitted inhibition curve with a large enough effect; inconclusive = small, poorly fitted or top-dose-only effect, or another doubt; inactive = no such curve, though single readings can be large or run the other way.
The compounds below were run against Polyunsaturated fatty acid lipoxygenase ALOX12 (Homo sapiens) (UniProt P18054) (assay: Primary qHTS assay for inhibitors of human arachidonate 12S-lipoxygenase (ALOX12): Round 2). Conditions: purified 12hLO, xylenol orange hydroperoxide absorbance; series mostly up to 108 µM; activity change, negative = inhibition: at the top concentration.
Sequence of Polyunsaturated fatty acid lipoxygenase ALOX12 (Homo sapiens) (P18054 whole entry, looked up): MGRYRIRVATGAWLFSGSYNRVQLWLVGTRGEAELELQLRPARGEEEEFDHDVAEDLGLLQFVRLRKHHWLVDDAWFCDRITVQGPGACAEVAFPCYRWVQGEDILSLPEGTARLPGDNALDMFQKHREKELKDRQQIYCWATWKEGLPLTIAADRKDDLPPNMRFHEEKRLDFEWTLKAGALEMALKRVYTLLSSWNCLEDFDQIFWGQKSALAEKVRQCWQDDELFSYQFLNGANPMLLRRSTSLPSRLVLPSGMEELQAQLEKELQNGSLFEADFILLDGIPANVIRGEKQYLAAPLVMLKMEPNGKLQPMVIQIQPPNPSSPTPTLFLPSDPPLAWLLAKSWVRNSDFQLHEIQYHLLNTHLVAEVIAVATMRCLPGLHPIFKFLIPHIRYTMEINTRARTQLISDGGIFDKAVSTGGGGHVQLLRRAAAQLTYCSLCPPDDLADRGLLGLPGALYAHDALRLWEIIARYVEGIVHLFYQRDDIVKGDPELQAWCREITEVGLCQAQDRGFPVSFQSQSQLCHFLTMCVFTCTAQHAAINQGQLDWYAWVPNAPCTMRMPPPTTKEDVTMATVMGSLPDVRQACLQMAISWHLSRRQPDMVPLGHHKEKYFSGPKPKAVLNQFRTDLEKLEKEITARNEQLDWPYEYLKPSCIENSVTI
How it was run: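 Hydroperoxide product was detected by ferrous iron/xylenol orange as the 573 to 405 nm absorbance ratio. Arachidonic acid at 40 uM (final) was turned over for 30 min at room temperature by 150 nM human 12hLO, pH 7.0 Hepes buffer, after 15 min compound preincubation.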
% is scaled to controls: 0 for no effect and ±100 for the full control effect; potency is read from the fitted curve at half-maximal effect.

| SMILES | Potency | activity change, negative = inhibition |
| --- | --- | --- |
| CCCCCCSc1ccc([C@@H]2[C@@H]3C(=O)N(CC)C(=O)[C@@H]3[C@]3(C(=O)OC)CCCCN23)cc1OC | 17.8 µM (active) | – |
| O=C1Nc2ccc(-c3ccc(Cl)cc3)cc2C(=O)N2CC[C@H](NC(=O)N3CCOCC3)[C@@H]12 | – | -2.01% |
| O=C(Nc1ccccc1Br)c1nc2ccccc2nc1N1CCOCC1 | – | 23.4% |
| Cc1ccccc1NC(=O)C(C#N)=C1CCCCC1 | – | -8.66% |
| CCOc1ccc(CNC(=O)c2cc(-c3ccc(Cl)s3)nc3ccccc23)cc1 | – | 3.09% |
| COc1ccc(CNC(=O)C(C)[C@@H]2CCc3c(C)cc(OCCN4CCOCC4)c(C)c3C2)cc1 (stereo not given in full) | – | 9.71% |
| C=CCNC(=S)/N=c1/ccccn1Cc1ccccc1 | 44.7 µM (active) | – |
| Cc1ccccc1CNC(=O)c1cc(-c2ccncc2)nc2ccccc12 | – | -19.4% |
| O=C(NCc1ccccn1)C1CCN(C(=O)c2ccc(C(F)(F)F)cc2)CC1 | – | -3.02% |
| CN(C)C[C@@H]1CN(C)C[C@H]1NS(=O)(=O)c1cccc(C(F)(F)F)c1 | – | 48.1% |
| Cc1ccc(-c2cn(CCC(N)=O)c(=O)cn2)cc1 | – | -22.8% |
| Cc1ccc(-n2nnc(C(=O)NCC(C)C)c2C)cc1Cl | – | -28.3% |
| COc1ccc(S(=O)(=O)N[C@@H]2C=C[C@@H](CC(=O)N3CCc4ccccc4C3)O[C@@H]2CO)cc1 | 25.1 µM (active) | – |
| O=C(Nc1ccnc(Cl)c1)C1CC2CCC1C2 (stereo not given) | – | -11.1% |
| Cn1nc(C(C)(C)C)cc1NC(=O)c1cccc(F)c1 | – | -45% |
| CCOc1ccc(C(=O)Nc2ncc(C)s2)cc1OC | – | -2.76% |
| O=C(c1ccc2c(c1)OCO2)N1CCCN(C(=O)C2CC2)c2ccccc21 | – | 113% |
| O=C(NS(=O)(=O)c1cccs1)[C@H]1O[C@@H](n2ccc(=O)[nH]c2=O)[C@H](O)[C@@H]1O | 31.6 µM (active) | – |
| COc1ccc(CCN2C(=O)c3[nH]nc(-c4ccccc4O)c3C2c2ccc(C)cc2)cc1OC (stereo not given) | – | -5.81% |
| COc1ccc(NC(=O)ON=C2c3ccccc3-c3ccccc32)cc1 | – | 2.46% |
| CCOc1ccccc1N1CCN(c2nc(-c3cccnc3)nc3ccccc23)CC1 | – | 3.11% |
| O=C(c1ccc2ncccc2c1)N1CCC2(CC1)NCCc1c2[nH]c2ccccc12 | – | 30.9% |
| COc1cc(C(=O)Nc2ccc(C)cc2)nc2ccc(Cl)cc12 | – | 0.694% |
| CC(=O)c1c(N2CCOCC2)nc(=S)n(-c2cc(C)ccc2C)c1C | – | -29.5% [at 57.4 µM] |
| CCNC(=S)Nc1ccc(C)cc1Br | – | -16.7% |

| SMILES | Potency | activity change, negative = inhibition |
| --- | --- | --- |
| O=C(O)c1ccc(S(=O)(=O)Nc2cc(F)ccc2OCC(F)(F)F)cc1 | – | -0.0528% |
| CCCc1nc(C#N)c(N2CCN(c3ccccc3)CC2)o1 | – | -22.7% |
| COc1ccc(C(=O)NC[C@@H]2C=C(C)[C@H](Cc3nnc(-c4cncn4C)o3)C[C@H]2C(C)C)cc1 | – | 5.16% |
| Cc1onc(-c2ccc(F)cc2F)c1C(=O)Nc1cccc(C(F)(F)F)c1 | – | -19% |
| COc1cc(/C=N/O)ccc1O | – | -22.4% |
| S=C(NCCCc1cnc[nH]1)NCCCN(Cc1ccc(Cl)c(Cl)c1)c1ccc(Br)cn1 | 22.4 µM (active) | – |
| COc1cc(/C=C/c2ccc(/C=C/c3cc(OC)c(OC)c(OC)c3)cc2)cc(OC)c1OC | – | 6.7% |
| COc1ccc(CC(=O)NC(CCSC)c2nc3ccccc3[nH]2)cc1 (stereo not given) | – | 60.5% |
| O=S1(=O)CC/C(=N\Nc2ccc(F)cc2)c2ccsc21 | 31.6 µM (active) | – |
| COc1ccc(-c2c(C)c3ccc(OS(C)(=O)=O)cc3oc2=O)cc1 | – | 17.8% |
| CCCn1nc(C(=O)Nc2sc3c(c2C(N)=O)CCC3)c2ccccc2c1=O | – | -4.24% |
| COC(=O)C1=C(O)/C(=C/c2ccc(OCC(=O)Nc3ccccc3)cc2)N=C1C | 17.8 µM (active) | – |
| COCCn1c(=O)c2c(nc(-n3nc(C)cc3C)n2Cc2ccccc2)n(C)c1=O | – | -1.9% |
| CN(C)S(=O)(=O)c1cccc(-c2nn(-c3ccccc3)cc2/C=C2\SC(=S)N(CC(=O)O)C2=O)c1 | 39.8 µM (active) | – |
| CCOC(=O)Cn1c(=O)n(C2CCCCC2)c2nc(-c3cccc(OC)c3)nc(C(N)=O)c21 | – | -15.8% |
| COC(=O)c1ccc2nc(C3CCCCC3)c(Cc3cccc(F)c3)n2c1 | – | -27.2% |
| O=C(OCc1cc(Cl)c2c(c1)OCCCO2)C12CC3CC(CC(Cl)(C3)C1)C2 | – | 10.3% |
| COc1ccccc1C(CNC(=O)CCc1nc(-c2ccsc2)no1)N1CCCC1 (stereo not given) | – | 7.59% |
| COc1ccc(/C=C2/C(=O)OCc3cc(OC)c(OC)cc32)c(OC)c1 | – | -14.4% |
| CC(=O)c1ccc(NC(=O)[C@@]2(CC(=O)O)CC(c3ccc(Br)cc3)=NO2)cc1 | 44.7 µM (active) | – |
| COC(=O)c1ccc(OC)cc1OCc1ccccc1C#N | – | 8.13% |
| COC(=O)c1c(NC(=O)CCCOc2ccccc2)sc2c1CCC(C)C2 (stereo not given) | – | 0% |
| C[C@@H](NC(=O)c1cccnc1)c1c(-c2ccc(F)cc2)noc1C(=O)O | 39.8 µM (active) | – |
| CCOC(=O)N1CCN(C(=O)c2ccc3c(=O)n(CCc4ccc(OC)c(OC)c4)c(=O)[nH]c3c2)CC1 | – | -12.7% |
| CCNC(=S)NC1CC(C)(C)NC(C)(C)C1 | – | -3.31% |

From PubChem BioAssay AID1671190 (National Center for Advancing Translational Sciences (NCATS), 2021)
